Assay [1] has as its target Paired box protein Pax-6 (Homo sapiens) (UniProt P26367). As to the kind of experiment: ATG_Pax6_CIS: Attagene CIS-FACTORIAL HepG2 Assay for human Paired Box 6 (PAX6) (AID 2282956). To be noted: HepG2 CIS-FACTORIAL PAX6 reporter transcription, RNA readout; actives raise or lower the signal. A digest of the protocol:
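Readout: reporter transcript fluorescence after RT-PCR and capillary electrophoresis. Cells: HepG2, transiently transfected with cis-regulated MRTUs. Exposure 24 h. Gain or loss of signal fitted bidirectionally relative to DMSO.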

Assay [2] can be described thus: ATG_PXRE_CIS: Attagene CIS-FACTORIAL HepG2 Assay for human Pregnane X Receptor Element (PXRE) (AID 2282957). To be noted: HepG2 Attagene CIS-FACTORIAL PXRE reporter, mRNA; actives raise or lower the signal. The gist of the method:
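Using HepG2 transfected with multiple reporter transcription units, endogenous factor-driven transcription was scored as reporter mRNA after 24 h exposure.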

A short description of assay [3]: ATG_RORE_CIS: Attagene CIS-FACTORIAL HepG2 Assay for human RAR-related Orphan Receptor Element (RORE) (AID 2282959). To be noted: HepG2 Attagene cis-factorial RORE reporter, mRNA; actives raise or lower the signal. The gist of the method: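 HepG2 cells carrying transiently transfected cis-regulated reporter units; RORE-driven reporter mRNA quantified 24 h post-dosing by RT-PCR, 6-FAM primer extension, HpaI digestion and capillary electrophoresis. Bidirectional fit versus DMSO.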

Assay [4] is described as follows: ATG_Sox_CIS: Attagene CIS-FACTORIAL HepG2 Assay for human SRY-box transcription factor (SOX) (AID 2282960). To be noted: HepG2 Attagene cis-factorial SOX reporter, mRNA; actives raise or lower the signal. A digest of the protocol: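 HepG2 cells transiently transfected with multiple cis-regulated reporter units, then dosed for 24 h. Reporter mRNA quantified by RT-PCR, fluorescent labelling, HpaI digestion and capillary electrophoresis; bidirectional fit versus DMSO.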

The target of assay [5] is Transcription factor Sp1 (Homo sapiens) (UniProt P08047). Kind of assay: ATG_Sp1_CIS: Attagene CIS-FACTORIAL HepG2 Assay for human Specificity Protein 1 (Sp1) (AID 2282961). To be noted: HepG2 Sp1 cis-reporter transcription, actives raise or lower the signal. The gist of the method:
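HepG2 cells transiently transfected with multiplexed cis-regulated reporter constructs, chemical exposure 24 h. Reporter mRNA quantified by RT-PCR with capillary electrophoresis; bidirectional fit relative to DMSO.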

The nature of assay [6]: ATG_SREBP_CIS: Attagene CIS-FACTORIAL HepG2 Assay for human Sterol Regulatory Element Binding (SREBP) (AID 2282962). To be noted: HepG2 Attagene cis-factorial SREBP reporter, mRNA; actives raise or lower the signal. A digest of the protocol: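 Readout: fluorescent reporter-transcript peaks resolved by capillary electrophoresis after RT-PCR. Cells were human HepG2 carrying transfected cis-promoter reporter constructs, dosed for 24 h. Gain or loss of signal was fitted against DMSO controls.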

For assay [7], the target named is Signal transducer and activator of transcription 3 (Homo sapiens) (UniProt P40763). As to the kind of experiment: ATG_STAT3_CIS: Attagene CIS-FACTORIAL HepG2 Assay for human Signal Transducer and Activator of Transcription 3 (STAT3) (AID 2282963). To be noted: HepG2, Attagene cis-factorial STAT3 reporter transcription; actives raise or lower the signal. The gist of the method:
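Cis-factorial format: endogenous transcription factors in HepG2 drive transfected reporter units. After 24 h treatment, reporter RNA was reverse-transcribed, amplified, FAM-labelled and HpaI-digested before CE analysis; activity scored in both directions against DMSO.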

A short description of assay [8]: ATG_TA_CIS: Attagene CIS-FACTORIAL HepG2 Assay for human TA Basal Promoter (AID 2282964). To be noted: HepG2 Attagene CIS-factorial TA basal promoter reporter; actives raise or lower the signal. A digest of the protocol: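 Read-out: fluorescent reporter-transcript fragments resolved by capillary electrophoresis after RT-PCR and HpaI digestion. Source: HepG2 cells carrying transiently transfected multi-reporter cis constructs, treated 24 h. Endpoint fitted bidirectionally relative to DMSO.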

A short description of assay [9]: ATG_TCF_b_cat_CIS: Attagene CIS-FACTORIAL HepG2 Assay for human T-Cell-Factor with beta-catenin (TCF/b-cat) (AID 2282965). To be noted: HepG2 TCF/beta-catenin cis-reporter transcription, actives raise or lower the signal. The gist of the method:
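Endogenous TCF/LEF activity read as reporter transcript level via RT-PCR and capillary electrophoresis fluorescence in transfected HepG2, 24 h exposure; gain or loss of signal fitted against DMSO controls.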

Assay [10] is described as follows: ATG_TAL_CIS: Attagene CIS-FACTORIAL HepG2 Assay for human TAL Basal Promoter (AID 2282966).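 Note: background control endpoint measuring basal TAL promoter reporter mRNA not a specific factor.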 To be noted: HepG2 Attagene cis-factorial TAL promoter reporter; actives raise or lower the signal. The gist of the method:
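After 24 hours of chemical exposure, transfected HepG2 cells yielded RNA that was converted to 6-FAM-labelled, HpaI-digested reporter fragments for capillary electrophoresis. Values derive from bidirectional fitting against DMSO controls.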

The nature of assay [11]: ATG_TGFb_CIS: Attagene CIS-FACTORIAL HepG2 Assay for human Transforming Growth Factor (TGF) (AID 2282967). To be noted: HepG2 Attagene CIS TGFb reporter, mRNA transcription; actives raise or lower the signal. A digest of the protocol: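 Transient MRTU transfection of HepG2 (FuGene 6). Dose 24 h. TriZol RNA, oligo(dT) RT, PCR, 6-FAM primer extension, HpaI cut, CE. Bidirectional fit, DMSO = baseline.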

Assay [12] concerns the target Estrogen receptor (Homo sapiens) (UniProt P03372). As to the kind of experiment: ATG_ERa_TRANS: Attagene TRANS-FACTORIAL HepG2 Assay for human Estrogen Receptor alpha (ERa) (AID 2282970; active = hit-call score of the fitted dose curve at least 0.9, where 1 is the maximum). To be noted: HepG2 Attagene TRANS ERa GAL4 reporter, mRNA. A digest of the protocol:
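Liver-derived HepG2 cells expressing chimeric nuclear receptor-Gal4 proteins from transient transfection were exposed for 24 hours. Gain of reporter mRNA signal versus DMSO, read by capillary electrophoresis of FAM-labelled PCR products, was recorded.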

Assay [13] addresses X-box-binding protein 1 (Homo sapiens) (UniProt P17861). As to the kind of experiment: ATG_Xbp1_CIS: Attagene CIS-FACTORIAL HepG2 Assay for human X-box Binding Protein 1 (XBP1) (AID 2282972). To be noted: HepG2 XBP1 cis-element reporter, Attagene multiplex; actives raise or lower the signal. The gist of the method:
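Read-out: fluorescent reporter mRNA fragments resolved by capillary electrophoresis after RT-PCR. Human HepG2 liver cells carried transfected cis-promoter reporter units and were exposed to chemicals for 24 hours. Gain or loss of signal fitted relative to DMSO baseline.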

Assay [14] in a line: ATG_PPRE_CIS: Attagene CIS-FACTORIAL HepG2 Assay for human Peroxisome Proliferator-activated Response Element (PPRE) (AID 2282958). To be noted: HepG2 PPRE cis-element reporter, Attagene transcription factor profiling; actives raise or lower the signal. The gist of the method:
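HepG2 cells are transiently transfected with multiplexed cis-promoter reporter units to report endogenous PPAR activity. After 24 h dosing, reporter mRNA is read by RT-PCR and capillary electrophoresis. Fitting is bidirectional against DMSO.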

The nature of assay [15]: ATG_VDRE_CIS: Attagene CIS-FACTORIAL HepG2 Assay for human Vitamin D Receptor Element (VDRE) (AID 2282968). To be noted: HepG2 VDRE cis-reporter transcription, actives raise or lower the signal. The gist of the method:
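Measures endogenous factor activity through cis-element-driven reporter transcripts in transiently transfected HepG2. Cells are treated 24 h; reporter mRNA is quantified by RT-PCR and capillary electrophoresis; fitting is bidirectional.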

The nature of assay [16]: ATG_M_19_TRANS: Attagene TRANS-FACTORIAL HepG2 Assay for M19 Transcription Factor (Internal Marker) (AID 2282974; active = hit-call score of the fitted dose curve at least 0.9, where 1 is the maximum). To be noted: HepG2 Attagene TRANS-FACTORIAL M19 internal marker reporter. The gist of the method:
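HepG2 transiently transfected with GAL4-UAS multiplex reporter constructs, exposed 24 h; reporter RNA quantified by RT-PCR, 6-FAM labeling, HpaI digestion and capillary electrophoresis; internal background marker fitted upward versus DMSO.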

The nature of assay [17]: ATG_PBREM_CIS: Attagene CIS-FACTORIAL HepG2 Assay for human Phenobarbital-responsive Enhancer Module (PBREM) (AID 2282955). To be noted: HepG2 PBREM cis-reporter, Attagene multiplexed transcription; actives raise or lower the signal. A digest of the protocol:
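HepG2 cells transiently transfected with multiple cis-regulated reporter units measure endogenous transcription factor activity; 24 h compound exposure. Reporter mRNA quantified by RT-PCR, fluorescent labelling, HpaI digestion and capillary electrophoresis; bidirectional fit versus DMSO.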

For assay [18], the target named is Nuclear receptor subfamily 1 group I member 3 (Homo sapiens) (UniProt Q14994). Kind of assay: ATG_CAR_TRANS: Attagene TRANS-FACTORIAL HepG2 Assay for human Constitutive Androstane Receptor (CAR) (AID 2282969; active = hit-call score of the fitted dose curve at least 0.9, where 1 is the maximum;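 note: activators raise reporter mRNA above DMSO so AC50 marks induction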). To be noted: HepG2 Attagene TRANS-FACTORIAL CAR reporter. The gist of the method: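 Signal is reporter mRNA induction relative to DMSO, measured 24 h after dosing by RT-PCR with fluorescent primer extension and capillary electrophoresis. Human HepG2 liver cells carried transiently transfected chimeric NR-Gal4/GAL4-UAS reporter constructs.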

The target of assay [19] is Androgen receptor (Homo sapiens) (UniProt P10275). Kind of assay: ATG_AR_TRANS: Attagene TRANS-FACTORIAL HepG2 Assay for human Androgen Receptor (AR) (AID 2282973; active = hit-call score of the fitted dose curve at least 0.9, where 1 is the maximum). To be noted: HepG2 Attagene TRANS-FACTORIAL AR reporter transcription. A digest of the protocol:
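Steps: transfect HepG2 with multiple GAL4-UAS reporter transcription units (TRANS format, exogenous NR-Gal4 protein); dose 24 h; isolate RNA, reverse-transcribe, PCR-amplify, FAM-label, HpaI-digest; resolve by capillary electrophoresis. Positive direction vs DMSO.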

For assay [20], the target named is Steroid hormone receptor ERR1 (Homo sapiens) (UniProt P11474). Kind of assay: ATG_ERRa_TRANS: Attagene TRANS-FACTORIAL HepG2 Assay for human Estrogen-Related Receptor alpha (ERRa) (AID 2282971; active = hit-call score of the fitted dose curve at least 0.9, where 1 is the maximum). To be noted: HepG2 Attagene TRANS reporter, ERRa transactivation. The gist of the method: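 Reporter transcript induction was quantified by RT-PCR and capillary electrophoresis of FAM-labelled, HpaI-cut products after 24 h treatment of HepG2 cells carrying transiently transfected GAL4-UAS reporter units and an exogenous ERRa-Gal4 fusion; activity scored as increase over DMSO.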

SMILES strings stand for the structures. Results filed as inconclusive are left out. The source made the active and inactive calls. Rule for the calls, unless noted: active = hit-call score of the fitted dose curve at least 0.9, where 1 is the maximum; inactive = score below 0.9.

Estrogen receptor (Homo sapiens), sequence (P03372 whole entry, looked up, the tested form may be a part): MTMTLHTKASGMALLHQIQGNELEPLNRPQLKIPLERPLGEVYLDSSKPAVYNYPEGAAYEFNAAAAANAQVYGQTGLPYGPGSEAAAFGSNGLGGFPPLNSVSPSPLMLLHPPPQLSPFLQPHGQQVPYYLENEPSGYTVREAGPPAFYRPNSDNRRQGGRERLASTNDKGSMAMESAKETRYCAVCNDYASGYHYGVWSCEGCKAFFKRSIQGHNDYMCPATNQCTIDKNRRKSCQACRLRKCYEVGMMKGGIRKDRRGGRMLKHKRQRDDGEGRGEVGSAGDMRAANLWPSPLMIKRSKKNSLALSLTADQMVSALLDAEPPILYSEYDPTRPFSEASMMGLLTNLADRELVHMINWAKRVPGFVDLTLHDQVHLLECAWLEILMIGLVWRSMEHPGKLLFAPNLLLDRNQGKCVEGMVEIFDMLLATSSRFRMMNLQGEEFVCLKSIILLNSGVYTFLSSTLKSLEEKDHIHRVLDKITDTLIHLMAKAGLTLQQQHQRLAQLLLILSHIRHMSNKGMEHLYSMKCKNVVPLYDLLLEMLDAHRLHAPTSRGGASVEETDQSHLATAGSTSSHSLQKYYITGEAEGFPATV
Paired box protein Pax-6 (Homo sapiens), sequence (P26367 whole entry, looked up): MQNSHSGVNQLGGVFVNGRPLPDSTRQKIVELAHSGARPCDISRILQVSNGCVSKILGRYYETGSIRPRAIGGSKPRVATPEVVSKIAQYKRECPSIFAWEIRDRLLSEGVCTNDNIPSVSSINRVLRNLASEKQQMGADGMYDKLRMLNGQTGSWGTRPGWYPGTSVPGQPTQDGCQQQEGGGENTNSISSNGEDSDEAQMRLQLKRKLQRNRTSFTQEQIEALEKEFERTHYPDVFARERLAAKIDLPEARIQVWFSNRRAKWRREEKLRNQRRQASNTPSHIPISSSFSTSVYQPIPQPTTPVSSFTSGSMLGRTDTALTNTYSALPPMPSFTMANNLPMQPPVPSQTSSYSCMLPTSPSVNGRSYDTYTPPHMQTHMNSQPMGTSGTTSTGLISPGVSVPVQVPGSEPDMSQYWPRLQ
Signal transducer and activator of transcription 3 (Homo sapiens), sequence (P40763 whole entry, looked up): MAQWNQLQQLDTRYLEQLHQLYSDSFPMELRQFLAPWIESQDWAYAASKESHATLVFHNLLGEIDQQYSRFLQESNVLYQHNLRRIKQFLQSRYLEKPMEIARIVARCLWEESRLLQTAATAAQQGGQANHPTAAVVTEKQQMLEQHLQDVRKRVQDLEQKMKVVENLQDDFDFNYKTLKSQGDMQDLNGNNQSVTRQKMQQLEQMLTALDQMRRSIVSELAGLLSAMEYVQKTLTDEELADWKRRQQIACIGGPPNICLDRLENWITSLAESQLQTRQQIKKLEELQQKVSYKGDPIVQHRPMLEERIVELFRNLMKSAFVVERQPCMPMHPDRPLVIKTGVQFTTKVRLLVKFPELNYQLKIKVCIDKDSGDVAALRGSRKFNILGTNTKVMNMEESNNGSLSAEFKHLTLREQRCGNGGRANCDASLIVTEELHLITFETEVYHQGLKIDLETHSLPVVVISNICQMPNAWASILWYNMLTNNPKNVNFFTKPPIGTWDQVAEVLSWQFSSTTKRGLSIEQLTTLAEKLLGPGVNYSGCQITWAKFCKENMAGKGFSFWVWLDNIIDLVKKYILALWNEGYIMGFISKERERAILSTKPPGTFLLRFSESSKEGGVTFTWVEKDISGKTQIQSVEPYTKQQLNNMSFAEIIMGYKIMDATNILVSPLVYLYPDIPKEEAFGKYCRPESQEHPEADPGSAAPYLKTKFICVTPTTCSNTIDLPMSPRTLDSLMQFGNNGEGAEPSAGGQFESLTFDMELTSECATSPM
Transcription factor Sp1 (Homo sapiens), sequence (P08047 whole entry, looked up): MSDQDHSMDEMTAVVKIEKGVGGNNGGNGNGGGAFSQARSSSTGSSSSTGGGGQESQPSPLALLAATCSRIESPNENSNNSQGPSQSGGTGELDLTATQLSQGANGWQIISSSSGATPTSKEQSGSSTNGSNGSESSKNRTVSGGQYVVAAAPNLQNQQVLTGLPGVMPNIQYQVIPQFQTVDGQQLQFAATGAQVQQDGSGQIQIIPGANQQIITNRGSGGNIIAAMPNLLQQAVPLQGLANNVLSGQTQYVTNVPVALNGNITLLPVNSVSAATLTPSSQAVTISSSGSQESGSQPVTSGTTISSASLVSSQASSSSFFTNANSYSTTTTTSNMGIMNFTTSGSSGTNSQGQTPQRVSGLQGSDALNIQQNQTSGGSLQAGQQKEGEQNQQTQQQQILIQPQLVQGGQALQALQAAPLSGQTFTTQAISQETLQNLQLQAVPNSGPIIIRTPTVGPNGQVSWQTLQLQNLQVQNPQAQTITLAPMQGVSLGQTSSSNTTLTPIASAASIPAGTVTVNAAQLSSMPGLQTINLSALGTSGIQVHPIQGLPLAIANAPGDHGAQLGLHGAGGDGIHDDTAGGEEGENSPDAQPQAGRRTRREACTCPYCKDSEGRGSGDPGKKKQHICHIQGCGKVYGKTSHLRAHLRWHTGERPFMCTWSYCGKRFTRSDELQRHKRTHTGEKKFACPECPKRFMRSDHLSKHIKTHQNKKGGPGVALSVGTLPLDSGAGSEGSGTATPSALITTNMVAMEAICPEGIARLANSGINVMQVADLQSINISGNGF
X-box-binding protein 1 (Homo sapiens), sequence (P17861 whole entry, looked up, the tested form may be a part): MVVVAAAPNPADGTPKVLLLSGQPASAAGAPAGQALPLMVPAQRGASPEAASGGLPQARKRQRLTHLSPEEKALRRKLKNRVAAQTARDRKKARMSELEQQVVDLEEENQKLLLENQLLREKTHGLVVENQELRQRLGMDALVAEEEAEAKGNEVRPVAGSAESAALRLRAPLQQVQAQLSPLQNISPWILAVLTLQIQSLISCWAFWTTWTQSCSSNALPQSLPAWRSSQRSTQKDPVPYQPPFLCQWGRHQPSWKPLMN
Androgen receptor (Homo sapiens), sequence (P10275 whole entry, looked up, the tested form may be a part): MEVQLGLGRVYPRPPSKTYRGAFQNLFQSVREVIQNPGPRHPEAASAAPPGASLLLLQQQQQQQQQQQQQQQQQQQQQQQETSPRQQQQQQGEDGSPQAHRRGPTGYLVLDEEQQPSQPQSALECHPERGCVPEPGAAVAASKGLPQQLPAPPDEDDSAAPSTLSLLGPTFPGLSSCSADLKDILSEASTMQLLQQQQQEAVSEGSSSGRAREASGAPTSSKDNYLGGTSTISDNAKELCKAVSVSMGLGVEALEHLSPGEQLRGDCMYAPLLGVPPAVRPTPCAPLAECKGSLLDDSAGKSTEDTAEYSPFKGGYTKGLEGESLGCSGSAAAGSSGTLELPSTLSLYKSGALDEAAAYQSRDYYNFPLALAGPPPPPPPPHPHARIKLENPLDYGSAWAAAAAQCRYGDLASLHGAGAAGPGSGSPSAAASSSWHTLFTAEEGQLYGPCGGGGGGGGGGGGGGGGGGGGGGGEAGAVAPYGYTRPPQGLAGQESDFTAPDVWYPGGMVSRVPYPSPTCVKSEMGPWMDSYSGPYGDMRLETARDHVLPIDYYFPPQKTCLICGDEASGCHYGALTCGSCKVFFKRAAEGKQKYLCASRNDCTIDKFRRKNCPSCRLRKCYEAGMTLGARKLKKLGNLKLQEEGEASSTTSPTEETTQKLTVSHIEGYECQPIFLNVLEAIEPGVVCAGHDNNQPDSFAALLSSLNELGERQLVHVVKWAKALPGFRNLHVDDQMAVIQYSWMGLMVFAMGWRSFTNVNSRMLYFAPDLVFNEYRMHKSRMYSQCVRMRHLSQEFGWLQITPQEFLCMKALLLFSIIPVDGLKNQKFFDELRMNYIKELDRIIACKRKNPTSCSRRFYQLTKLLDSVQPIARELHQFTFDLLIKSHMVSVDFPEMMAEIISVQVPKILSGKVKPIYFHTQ
Steroid hormone receptor ERR1 (Homo sapiens), sequence (P11474 whole entry, looked up, the tested form may be a part): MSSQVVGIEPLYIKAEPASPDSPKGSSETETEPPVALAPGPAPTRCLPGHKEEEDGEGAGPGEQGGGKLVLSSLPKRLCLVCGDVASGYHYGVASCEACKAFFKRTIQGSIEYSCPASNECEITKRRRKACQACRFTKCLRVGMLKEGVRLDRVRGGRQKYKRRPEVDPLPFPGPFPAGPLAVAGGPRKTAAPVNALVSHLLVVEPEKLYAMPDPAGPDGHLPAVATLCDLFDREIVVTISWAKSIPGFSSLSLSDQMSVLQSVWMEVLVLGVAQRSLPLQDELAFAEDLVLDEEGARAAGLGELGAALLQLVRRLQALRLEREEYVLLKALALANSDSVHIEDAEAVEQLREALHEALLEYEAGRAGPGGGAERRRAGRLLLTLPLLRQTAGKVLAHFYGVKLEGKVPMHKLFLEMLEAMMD
Nuclear receptor subfamily 1 group I member 3 (Homo sapiens), sequence (Q14994 whole entry, looked up, the tested form may be a part): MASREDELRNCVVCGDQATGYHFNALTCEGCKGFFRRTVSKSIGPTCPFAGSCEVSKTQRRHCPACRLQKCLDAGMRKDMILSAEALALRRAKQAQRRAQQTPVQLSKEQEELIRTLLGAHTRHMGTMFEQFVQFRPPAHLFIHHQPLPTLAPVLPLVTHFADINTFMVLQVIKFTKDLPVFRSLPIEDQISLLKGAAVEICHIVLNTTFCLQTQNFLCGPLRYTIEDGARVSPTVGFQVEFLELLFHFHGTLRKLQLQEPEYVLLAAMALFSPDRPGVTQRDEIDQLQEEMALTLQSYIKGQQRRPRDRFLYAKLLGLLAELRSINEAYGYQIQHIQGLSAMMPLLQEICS

Consider `CCOP(=S)(OCC)Oc1nc(Cl)n(C(C)C)n1`, for which the outcome in [1], in assay [3], in assay [4], in assay [5], in assay [7] and in assay [8] was inactive. In addition, the outcome in assay [9], in assay [10], in [11] and in assay [13] was inactive. For the same molecule, the AC50 was 0.655 µM (active) in assay [2], 5.98 µM (active) in assay [6] and 29.9 µM (active) in assay [12].

Turning to `Cc1nc(N(C)C)nc(OC(=O)N(C)C)c1C`, the molecule was called inactive in [1], in [14], in [3], in assay [4], in assay [5] and in assay [6]. Moreover, the molecule was classed as inactive in [7], in assay [8], in [9], in assay [10], in assay [11] and in [15]. Besides, the outcome in assay [12], in assay [13] and in [16] was inactive. The half-maximal activity concentration (AC50) in [2] was 50 µM (active).

Turning to `CCNP(=S)(OC)O/C(C)=C/C(=O)OC(C)C` (configuration not stated), the AC50 in [17] is 14.7 µM (active); in [2], 2.6 µM (active); in assay [6], 16.3 µM (active); in [15], 13.8 µM (active); in assay [12] it was 31.9 µM (active). Also, the call in assay [1], in assay [3], in [4], in [5], in assay [7] and in [8] was inactive. For the same molecule, the result in assay [9], in assay [10], in assay [11], in assay [18] and in assay [13] was inactive.

With `Clc1cccc(C(Cl)(Cl)Cl)n1`, the outcome in assay [1], in assay [3], in assay [4], in assay [5], in assay [6] and in [7] was inactive. The molecule was called inactive in assay [8], in [9], in assay [10], in assay [11], in assay [12] and in assay [13]. For the same molecule, the result in [19] and in assay [16] was inactive. Besides, the AC50 in assay [2] is 48.7 µM (active).

Consider `CS(=O)(=O)c1cc(C(F)(F)F)ccc1C(=O)c1cnoc1C1CC1`, for which the result in [17], in assay [1], in assay [14], in [3], in assay [4] and in assay [5] was inactive. Further, the molecule was classed as inactive in [6], in assay [7], in [8], in assay [9], in assay [10] and in [11]. Also, the molecule was classed as inactive in assay [20], in [13] and in [16]. Besides, the AC50 in assay [2] is 40.2 µM (active).

On to `Nc1c(Cl)c(F)nc(OCC(=O)O)c1Cl`, for which the result in assay [17], in assay [1], in assay [3], in assay [4], in [5] and in assay [6] was inactive. The molecule was called inactive in assay [7], in assay [8], in [9], in assay [10], in assay [11] and in assay [12]. Also, the result in assay [20], in [13] and in assay [19] was inactive. Also, the concentration at half-maximal activity (AC50) in [2] is 50 µM (active).

The values are drawn from PubChem BioAssay (EPA / NIEHS).
